The record followed here is PubChem BioAssay (EPA / NIEHS).

The target in assay [1] is Oxysterols receptor LXR-alpha (Homo sapiens) (UniProt Q13133). Briefly: ATG_LXRa_TRANS: Attagene TRANS-FACTORIAL HepG2 Assay for human Liver X Receptor alpha (LXRa) (AID 2282980; active = hit-call score of the fitted dose curve at least 0.9, where 1 is the maximum). To be noted: HepG2 Attagene TRANS reporter, LXRa transactivation. The method, boiled down:
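HepG2 cells transiently transfected with GAL4-UAS reporter units for chimeric NR-Gal4 proteins, exposed to chemicals for 24 h. Reporter mRNA quantified by RT-PCR and capillary electrophoresis; gain of signal fitted relative to DMSO.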

Assay [2] has as its target Oxysterols receptor LXR-beta (Homo sapiens) (UniProt P55055). The assay is described as follows: ATG_LXRb_TRANS: Attagene TRANS-FACTORIAL HepG2 Assay for human Liver X Receptor beta (LXRb) (AID 2282981; active = hit-call score of the fitted dose curve at least 0.9, where 1 is the maximum). Conditions: HepG2 Attagene TRANS GAL4-LXRb reporter, mRNA. The method in brief:
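Readout: fluorescent reporter mRNA fragments resolved by capillary electrophoresis after RT-PCR. System: transiently transfected human HepG2, exogenous LXRb-Gal4 chimera driving GAL4-UAS reporter, 24 h dosing. Activity fitted upward against DMSO baseline.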

In assay [3] the target is Hepatocyte nuclear factor 4-alpha (Homo sapiens) (UniProt P41235). Briefly: ATG_HNF4a_TRANS: Attagene TRANS-FACTORIAL HepG2 Assay for human Hepatocyte Nuclear Factor 4 alpha (HNF4a) (AID 2282982; active = hit-call score of the fitted dose curve at least 0.9, where 1 is the maximum). Conditions: HepG2 HNF4a transactivation reporter, mRNA readout. The method, boiled down: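 Transient MRTU transfection of HepG2, 24 h dosing. Readout: reporter mRNA via RT-PCR + capillary electrophoresis, fluorescence; activity fit upward relative to DMSO control.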

Assay [4] can be described thus: ATG_M_32_TRANS: Attagene TRANS-FACTORIAL HepG2 Assay for M32 Transcription Factor (Internal Marker) (AID 2282984; active = hit-call score of the fitted dose curve at least 0.9, where 1 is the maximum;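 also: transcript level of a background control reporter unit measured by RT-PCR and capillary electrophoresis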). Conditions: HepG2 Attagene TRANS M32 internal marker reporter. The method in brief:
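Read-out: fluorescent reporter cDNA fragments resolved by capillary electrophoresis after RT-PCR of total RNA. Transfected HepG2 cells were exposed to chemical for 24 h. Activity scored in the positive direction relative to DMSO.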

Assay [5] has as its target Nuclear receptor subfamily 4 group A member 2 (Homo sapiens) (UniProt P43354). The assay is described as follows: ATG_NURR1_TRANS: Attagene TRANS-FACTORIAL HepG2 Assay for human Nuclear Receptor Related Protein 1 (NURR1) (AID 2282985; active = hit-call score of the fitted dose curve at least 0.9, where 1 is the maximum). Conditions: HepG2 Attagene TRANS reporter, mRNA readout. The method, boiled down:
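Read-out: reporter mRNA induction by RT-PCR plus capillary electrophoresis with fluorescence detection, after 24 h dosing of transfected HepG2 cells. Exogenous NR-Gal4 chimera activity drives GAL4-UAS reporter; activity fitted upward versus DMSO.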

The target of assay [6] is Transcriptional activator Myb (Homo sapiens) (UniProt P10242). Briefly: ATG_Myb_CIS: Attagene CIS-FACTORIAL HepG2 Assay for human Myeloblastosis (Myb) Proto-Oncogene Transcription Factor (AID 2282986). To be noted: HepG2 Attagene CIS-FACTORIAL Myb reporter transcription; actives raise or lower the signal. The method, boiled down:
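In this HepG2 transient-transfection format, cis-regulated reporter mRNA is quantified 24 h post-dosing by RT-PCR with capillary electrophoresis, fitted bidirectionally to DMSO baseline.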

Assay [7] concerns the target Nuclear respiratory factor 1 (Homo sapiens) (UniProt Q16656). Briefly: ATG_NRF1_CIS: Attagene CIS-FACTORIAL HepG2 Assay for human Nuclear Respiratory Factor 1 (NRF1) Orphan Gene (AID 2282987). To be noted: HepG2 NRF1 cis-element reporter, Attagene multiplex; actives raise or lower the signal. The method in brief:
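Using DMSO as baseline, gain- or loss-of-signal was fitted for reporter mRNA levels in HepG2 cells transiently transfected with cis-regulated reporter units. Samples were taken 24 h after dosing and read by RT-PCR with capillary electrophoresis.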

The nature of assay [8]: ATG_NFI_CIS: Attagene CIS-FACTORIAL HepG2 Assay for human Nuclear Factor I (NFI) (AID 2282989). Conditions: HepG2 cis-regulatory reporter, NFI response element transcription; actives raise or lower the signal. The method, boiled down:
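Transient MRTU transfection of HepG2 → 24 h chemical dosing → total RNA, oligo(dT) RT → PCR, 6-FAM primer extension, HpaI cut → capillary electrophoresis. Endpoint fitted bidirectionally relative to DMSO.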

In assay [9] the target is Myc proto-oncogene protein (Homo sapiens) (UniProt P01106). The assay is described as follows: ATG_Myc_CIS: Attagene CIS-FACTORIAL HepG2 Assay for human Myelocytomatosis (Myc) Proto-Oncogene Transcription Factor (AID 2282990). To be noted: HepG2, Attagene cis-reporter transcription factor activity; actives raise or lower the signal. The method, boiled down: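 Transiently transfected HepG2 cells bearing cis-promoter reporter units for endogenous transcription factors; 24 h exposure. Reporter mRNA measured by RT-PCR, 6-FAM primer extension, HpaI cut and capillary electrophoresis; bidirectional fit relative to DMSO.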

Assay [10] can be described thus: ATG_NF_kB_CIS: Attagene CIS-FACTORIAL HepG2 Assay for human Nuclear Factor Kappa B (NF-kB) (AID 2282991). Conditions: HepG2 Attagene cis-factorial NF-kB reporter mRNA; actives raise or lower the signal. The method in brief:
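Endpoint from a 52-component multiplexed HepG2 reporter panel: cis-regulated transcription units transiently transfected, 24 h dosing, reporter mRNA quantified by RT-PCR and capillary electrophoresis, scored as increase or decrease against DMSO.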

A short description of assay [11]: ATG_NRF2_ARE_CIS: Attagene CIS-FACTORIAL HepG2 Assay for human Nuclear Factor Erythroid 2 Related Factor 2 (NFR2) response to Antioxidant Response Elements (ARE) (AID 2282992).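 As to AC50: reporter mRNA level measured by RT-PCR and capillary electrophoresis fluorescence.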 Conditions: HepG2 Attagene ARE/NRF2 reporter, transcription factor activity; actives raise or lower the signal. The method, boiled down: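 Fluorescence intensity of reporter-specific cDNA fragments, separated by capillary electrophoresis, reflects mRNA induction in transfected HepG2 cells at 24 h. Activity is fitted bidirectionally, DMSO serving as baseline.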

The nature of assay [12]: ATG_Oct_MLP_CIS: Attagene CIS-FACTORIAL HepG2 Assay for human Octamer-Binding Transcription Factor (Oct) (AID 2282993). Conditions: HepG2 Attagene cis-factorial Oct reporter, mRNA; actives raise or lower the signal. The method in brief:
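Transient MRTU transfection of HepG2 → 24 h compound treatment → RNA isolation, reverse transcription, PCR → 6-FAM primer extension, HpaI digest → capillary electrophoresis. Activity fitted both directions against DMSO.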

Assay [13] concerns the target Cellular tumor antigen p53 (Homo sapiens) (UniProt P04637). Briefly: ATG_p53_CIS: Attagene CIS-FACTORIAL HepG2 Assay for human p53 Transcription Factor (AID 2282994). To be noted: HepG2 p53 cis-element reporter, Attagene mRNA; actives raise or lower the signal. The method, boiled down:
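Transiently transfected HepG2 (multiple cis reporter transcription units); exposure 24 h; reporter RNA via RT-PCR, 6-FAM extension, 2 h HpaI digest at 37 C, CE detection; DMSO baseline.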

Assay [14] concerns the target Bile acid receptor (Homo sapiens) (UniProt Q96RI1). Briefly: ATG_FXR_TRANS: Attagene TRANS-FACTORIAL HepG2 Assay for Farnesoid X Receptor (FXR) (AID 2282979; active = hit-call score of the fitted dose curve at least 0.9, where 1 is the maximum;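 also: hits raise reporter mRNA above DMSO so AC50 marks FXR activation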). To be noted: HepG2 Attagene TRANS FXR-GAL4 reporter transcription. The method, boiled down: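 HepG2 cells were transiently transfected with GAL4-UAS reporters driven by chimeric NR-Gal4 proteins and dosed for 24 h. Reporter mRNA was quantified by RT-PCR, fluorescent labelling, HpaI digestion and capillary electrophoresis, with gain of signal scored versus DMSO.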

Assay [15] in a line: BSK_3C_TissueFactor: BioMAP Diversity Plus: 3C Assay for Tissue Factor Biomarker Activity (AID 2282997). Conditions: BioMAP 3C HUVEC, tissue factor biomarker readout; actives raise or lower the signal. The method, boiled down: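 Tissue Factor measured by ELISA, 24 h after treatment of primary HUVEC in the BioMAP 3C setting.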
Assay [16] is described as follows: BSK_3C_uPAR: BioMAP Diversity Plus: 3C Assay for Urokinase-type plasminogen activator receptor (uPAR) Biomarker Activity (AID 2282998). Conditions: BioMAP 3C HUVEC, uPAR biomarker ELISA; actives raise or lower the signal. The method, boiled down: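 ELISA readout of uPAR on human vascular endothelium (umbilical vein primary cells), taken 24 h after chemical dosing. Increases and decreases are both fitted relative to DMSO vehicle.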
For orientation: ELISA stands for enzyme-linked immunosorbent assay.

A short description of assay [17]: BSK_3C_VCAM1: BioMAP Diversity Plus: 3C Assay for Vascular cell adhesion molecule 1 (VCAM1) Biomarker Activity (AID 2282999). Conditions: BioMAP 3C HUVEC, VCAM1 ELISA, cytokine-stimulated; actives raise or lower the signal. The method, boiled down:
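HUVEC primary cells, 24 h compound exposure; VCAM-1 by ELISA; gain/loss of signal fitted bidirectionally vs DMSO baseline.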

A short description of assay [18]: BSK_4H_Eotaxin3: BioMAP Diversity Plus: 4H Assay for Eotaxin 3 Biomarker Activity (AID 2283000).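 As to outcome: CCL26 protein level quantified by ELISA in parallel with SRB cytotoxicity check.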 Conditions: primary human endothelial cells (HUVEC); actives raise or lower the signal. The method in brief: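 Eotaxin-3 (CCL26) levels were measured by ELISA in HUVEC primary cultures 24 h post-dosing. Gain or loss of signal was fitted in both directions, with DMSO serving as baseline and negative control.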

A short description of assay [19]: ATG_M_06_TRANS: Attagene TRANS-FACTORIAL HepG2 Assay for M06 Transcription Factor (Internal Marker) (AID 2282983; active = hit-call score of the fitted dose curve at least 0.9, where 1 is the maximum;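 also: reporter transcript level by RT-PCR then capillary electrophoresis fluorescence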). Conditions: HepG2 Attagene TRANS M06 internal marker reporter. The method, boiled down: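 mRNA levels of a reporter transcript, quantified as FAM fluorescence on capillary electrophoresis, served as readout. HepG2 cells expressing exogenous GAL4-chimera reporter constructs were exposed for 24 h. Gain of signal over DMSO was evaluated.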

Results filed as inconclusive are left out. Activity calls are given as the source filed them. The calls were made as follows, unless noted: active = hit-call score of the fitted dose curve at least 0.9, where 1 is the maximum; inactive = score below 0.9.

Sequence of Oxysterols receptor LXR-alpha (Homo sapiens) (Q13133 whole entry, looked up, the tested form may be a part): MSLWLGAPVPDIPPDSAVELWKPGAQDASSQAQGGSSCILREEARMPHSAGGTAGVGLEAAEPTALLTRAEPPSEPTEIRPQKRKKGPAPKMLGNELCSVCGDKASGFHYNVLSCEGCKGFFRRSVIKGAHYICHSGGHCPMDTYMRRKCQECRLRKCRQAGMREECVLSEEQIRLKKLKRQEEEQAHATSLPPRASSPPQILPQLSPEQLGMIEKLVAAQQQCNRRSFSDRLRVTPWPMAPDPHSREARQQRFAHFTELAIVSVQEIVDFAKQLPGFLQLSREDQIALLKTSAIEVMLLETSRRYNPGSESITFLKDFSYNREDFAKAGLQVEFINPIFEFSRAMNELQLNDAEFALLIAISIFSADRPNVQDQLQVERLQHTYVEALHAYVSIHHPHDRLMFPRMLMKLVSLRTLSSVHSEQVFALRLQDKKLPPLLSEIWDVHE
Sequence of Nuclear receptor subfamily 4 group A member 2 (Homo sapiens) (P43354 whole entry, looked up, the tested form may be a part): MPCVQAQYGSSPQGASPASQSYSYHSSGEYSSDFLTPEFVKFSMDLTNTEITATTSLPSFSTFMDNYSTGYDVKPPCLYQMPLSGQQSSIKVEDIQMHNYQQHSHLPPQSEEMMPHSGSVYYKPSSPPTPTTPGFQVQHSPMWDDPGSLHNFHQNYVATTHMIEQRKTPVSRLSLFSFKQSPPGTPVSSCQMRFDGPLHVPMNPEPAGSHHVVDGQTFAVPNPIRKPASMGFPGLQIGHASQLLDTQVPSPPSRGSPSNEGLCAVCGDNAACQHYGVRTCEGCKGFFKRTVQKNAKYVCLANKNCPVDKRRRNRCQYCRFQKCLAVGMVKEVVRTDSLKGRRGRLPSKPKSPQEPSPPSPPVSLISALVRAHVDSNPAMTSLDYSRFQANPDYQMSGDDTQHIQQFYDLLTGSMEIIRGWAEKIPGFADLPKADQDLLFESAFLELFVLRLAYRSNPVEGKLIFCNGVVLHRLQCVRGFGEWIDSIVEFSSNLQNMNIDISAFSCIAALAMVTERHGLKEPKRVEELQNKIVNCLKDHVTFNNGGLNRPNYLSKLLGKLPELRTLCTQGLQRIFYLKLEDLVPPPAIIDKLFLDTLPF
Sequence of Cellular tumor antigen p53 (Homo sapiens) (P04637 whole entry, looked up): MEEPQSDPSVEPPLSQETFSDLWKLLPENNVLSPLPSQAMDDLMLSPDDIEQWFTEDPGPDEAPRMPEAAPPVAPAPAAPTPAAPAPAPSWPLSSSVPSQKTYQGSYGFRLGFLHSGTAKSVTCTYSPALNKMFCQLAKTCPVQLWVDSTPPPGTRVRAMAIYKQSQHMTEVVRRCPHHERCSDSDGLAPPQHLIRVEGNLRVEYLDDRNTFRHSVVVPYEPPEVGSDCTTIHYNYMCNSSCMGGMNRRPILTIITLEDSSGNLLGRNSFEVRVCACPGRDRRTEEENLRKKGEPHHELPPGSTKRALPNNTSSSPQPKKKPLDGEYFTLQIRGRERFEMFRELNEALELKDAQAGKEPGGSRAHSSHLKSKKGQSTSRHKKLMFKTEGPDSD
Sequence of Bile acid receptor (Homo sapiens) (Q96RI1 whole entry, looked up, the tested form may be a part): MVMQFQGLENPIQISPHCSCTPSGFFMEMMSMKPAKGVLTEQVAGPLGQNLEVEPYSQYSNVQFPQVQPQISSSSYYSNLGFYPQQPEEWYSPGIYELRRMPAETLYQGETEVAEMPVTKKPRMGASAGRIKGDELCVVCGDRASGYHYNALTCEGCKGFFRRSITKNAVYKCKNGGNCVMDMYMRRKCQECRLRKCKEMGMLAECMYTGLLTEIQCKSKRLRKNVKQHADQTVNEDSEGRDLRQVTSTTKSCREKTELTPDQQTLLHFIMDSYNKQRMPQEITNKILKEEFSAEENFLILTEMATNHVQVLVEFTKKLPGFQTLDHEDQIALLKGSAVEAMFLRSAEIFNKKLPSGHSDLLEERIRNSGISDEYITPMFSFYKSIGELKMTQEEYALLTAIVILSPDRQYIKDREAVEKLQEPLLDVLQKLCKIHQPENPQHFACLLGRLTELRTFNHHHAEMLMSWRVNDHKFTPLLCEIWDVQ
Sequence of Transcriptional activator Myb (Homo sapiens) (P10242 whole entry, looked up): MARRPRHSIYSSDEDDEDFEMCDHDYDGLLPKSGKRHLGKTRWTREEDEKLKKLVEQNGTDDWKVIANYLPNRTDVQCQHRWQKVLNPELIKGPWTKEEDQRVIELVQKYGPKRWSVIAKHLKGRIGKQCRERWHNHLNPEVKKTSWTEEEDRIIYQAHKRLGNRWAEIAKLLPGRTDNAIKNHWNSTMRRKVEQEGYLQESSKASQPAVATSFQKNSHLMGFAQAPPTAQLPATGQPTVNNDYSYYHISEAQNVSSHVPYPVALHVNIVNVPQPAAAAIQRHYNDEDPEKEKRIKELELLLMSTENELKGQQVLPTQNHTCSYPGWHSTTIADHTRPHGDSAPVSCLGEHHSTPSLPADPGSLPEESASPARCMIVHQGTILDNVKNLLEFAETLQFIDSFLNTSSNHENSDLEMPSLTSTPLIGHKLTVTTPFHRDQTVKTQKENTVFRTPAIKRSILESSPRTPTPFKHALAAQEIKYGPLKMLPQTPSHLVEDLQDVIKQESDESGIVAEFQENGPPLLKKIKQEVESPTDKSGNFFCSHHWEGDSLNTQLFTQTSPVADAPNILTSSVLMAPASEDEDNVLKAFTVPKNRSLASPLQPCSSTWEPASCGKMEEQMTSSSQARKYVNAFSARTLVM
Sequence of Hepatocyte nuclear factor 4-alpha (Homo sapiens) (P41235 whole entry, looked up): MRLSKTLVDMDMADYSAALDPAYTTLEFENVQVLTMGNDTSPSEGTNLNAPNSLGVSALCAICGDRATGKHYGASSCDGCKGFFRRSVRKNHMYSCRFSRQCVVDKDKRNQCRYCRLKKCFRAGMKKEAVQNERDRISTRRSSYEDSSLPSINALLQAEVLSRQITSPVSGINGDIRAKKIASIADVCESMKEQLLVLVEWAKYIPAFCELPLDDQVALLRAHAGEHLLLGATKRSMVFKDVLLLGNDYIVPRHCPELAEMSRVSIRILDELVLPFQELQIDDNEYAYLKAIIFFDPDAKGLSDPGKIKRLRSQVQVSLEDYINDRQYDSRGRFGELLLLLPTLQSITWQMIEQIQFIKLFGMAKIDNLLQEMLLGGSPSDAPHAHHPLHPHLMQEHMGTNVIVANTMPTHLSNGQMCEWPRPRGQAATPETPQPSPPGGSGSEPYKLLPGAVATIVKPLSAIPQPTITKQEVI
Sequence of Nuclear respiratory factor 1 (Homo sapiens) (Q16656 whole entry, looked up): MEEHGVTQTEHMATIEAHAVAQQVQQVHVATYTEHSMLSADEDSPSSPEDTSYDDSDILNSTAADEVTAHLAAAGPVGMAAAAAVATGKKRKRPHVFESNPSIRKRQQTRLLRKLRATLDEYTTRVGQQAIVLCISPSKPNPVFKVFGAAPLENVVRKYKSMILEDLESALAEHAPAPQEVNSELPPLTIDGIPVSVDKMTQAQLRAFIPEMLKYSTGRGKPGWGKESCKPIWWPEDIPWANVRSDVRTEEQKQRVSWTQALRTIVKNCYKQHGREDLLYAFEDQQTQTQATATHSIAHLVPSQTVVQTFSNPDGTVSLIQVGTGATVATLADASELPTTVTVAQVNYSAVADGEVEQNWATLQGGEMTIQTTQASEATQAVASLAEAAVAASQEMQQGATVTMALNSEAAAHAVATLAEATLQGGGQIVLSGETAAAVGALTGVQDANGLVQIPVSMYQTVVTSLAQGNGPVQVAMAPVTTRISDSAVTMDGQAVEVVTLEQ
Sequence of Oxysterols receptor LXR-beta (Homo sapiens) (P55055 whole entry, looked up, the tested form may be a part): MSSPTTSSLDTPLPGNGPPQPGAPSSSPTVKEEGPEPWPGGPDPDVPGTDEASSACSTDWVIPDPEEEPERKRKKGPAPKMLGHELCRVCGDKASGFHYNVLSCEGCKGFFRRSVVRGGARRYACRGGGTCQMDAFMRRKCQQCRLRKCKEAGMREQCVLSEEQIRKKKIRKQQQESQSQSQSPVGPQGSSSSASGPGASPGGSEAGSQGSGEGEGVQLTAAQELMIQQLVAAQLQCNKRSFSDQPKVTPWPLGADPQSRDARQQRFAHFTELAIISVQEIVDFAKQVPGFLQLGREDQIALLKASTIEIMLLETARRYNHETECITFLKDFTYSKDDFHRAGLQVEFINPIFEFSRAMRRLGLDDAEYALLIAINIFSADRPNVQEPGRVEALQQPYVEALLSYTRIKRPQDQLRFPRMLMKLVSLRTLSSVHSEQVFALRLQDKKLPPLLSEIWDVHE
Sequence of Myc proto-oncogene protein (Homo sapiens) (P01106 whole entry, looked up): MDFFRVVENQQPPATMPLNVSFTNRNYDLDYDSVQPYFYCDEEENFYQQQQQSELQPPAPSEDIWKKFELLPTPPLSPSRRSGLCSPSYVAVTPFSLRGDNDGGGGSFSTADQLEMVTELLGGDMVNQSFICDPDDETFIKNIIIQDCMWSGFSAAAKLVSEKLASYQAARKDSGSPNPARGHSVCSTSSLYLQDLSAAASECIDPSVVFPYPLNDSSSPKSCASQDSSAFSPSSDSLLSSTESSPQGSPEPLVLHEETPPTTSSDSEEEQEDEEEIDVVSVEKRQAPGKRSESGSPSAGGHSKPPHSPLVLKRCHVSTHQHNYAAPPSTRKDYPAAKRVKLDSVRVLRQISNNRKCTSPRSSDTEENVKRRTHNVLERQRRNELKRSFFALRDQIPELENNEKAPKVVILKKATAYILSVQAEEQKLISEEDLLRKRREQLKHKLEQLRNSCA

For orientation: AC50 means the concentration at which the activity in the assay is half-maximal. Regarding `Nc1cc(Cl)c(O)c(Cl)c1`, the compound was classed as inactive in assay [1], in [2], in assay [4], in assay [5], in assay [6] and in [7]. In addition, the compound was classed as inactive in assay [8]. For the same compound, the AC50 is 100 µM (active) in [3]; 100 µM (active) in [9]; 46.8 µM (active) in [10]; 26.5 µM (active) in [11]; 100 µM (active) in assay [12]; 144 µM (active) in assay [13].
Turning to `OCc1cccnc1`, the compound was called inactive in assay [14], in [3], in assay [5], in [7], in [8] and in [9]. The outcome in assay [10], in [11] and in [12] was inactive.
Turning to `O=C1c2ccccc2C(=O)N1SC1CCCCC1`, the compound was called inactive in [14], in assay [2], in [3], in assay [4], in assay [5] and in [6]. In addition, the compound was called inactive in assay [8], in [9], in assay [10] and in assay [12]. Further, the AC50 in assay [11] is 65.4 µM (active); in assay [13], 167 µM (active).
For the compound `OC1OC[C@@H](O)[C@H](O)[C@H]1O` (stereo not given in full), the result in [1], in assay [2], in assay [3], in [4], in [6] and in [7] was inactive. Moreover, the call in [8], in [9], in assay [10], in assay [12], in [13] and in [15] was inactive. Besides, the outcome in assay [16], in assay [17] and in [18] was inactive.
Consider `Cc1c(N(C)C)c(=O)n(-c2ccccc2)n1C`, for which the call in assay [14], in [19], in assay [4], in assay [6], in assay [7] and in assay [8] was inactive. The compound was classed as inactive in [9], in assay [10], in [11] and in [12].
As for `CN(CCOc1ccc(CC2SC(=O)NC2=O)cc1)c1ccccn1` (stereo not given), the outcome in assay [14], in assay [2], in [19], in assay [5], in [6] and in assay [7] was inactive. Moreover, the compound was called inactive in assay [8], in assay [9], in assay [10], in assay [13], in [15] and in assay [17]. Besides, the concentration at half-maximal activity (AC50) in assay [11] was 15.1 µM (active); in assay [16] it was 6.93 µM (active); in assay [18], 3.97 µM (active).
Consider `C=C(C)C1CCC(C)CC1O` (stereo not given), for which the outcome in assay [1], in assay [2], in assay [3], in assay [19], in assay [4] and in assay [6] was inactive. The compound was called inactive in assay [7], in assay [8], in assay [9], in assay [11], in [12] and in assay [13].
Turning to `O=P(c1ccccc1)(c1ccccc1)c1ccccc1`, the compound was classed as inactive in [14], in [19], in assay [4], in [6], in assay [7] and in [8]. The result in [9], in [10], in [11], in assay [13], in assay [15] and in assay [16] was inactive. Moreover, the outcome in assay [17] and in assay [18] was inactive.
Consider `CC(=O)[C@H]1CC[C@H]2[C@@H]3CC=C4C[C@@H](O)CC[C@]4(C)[C@H]3CC[C@]12C`, for which the call in assay [14], in assay [3], in [19], in assay [4], in assay [5] and in assay [6] was inactive. In addition, the compound was classed as inactive in [7], in assay [8], in [9], in assay [12], in assay [13] and in assay [15]. Moreover, the result in assay [16], in assay [17] and in [18] was inactive. The AC50 in assay [11] is 16.5 µM (active).
For `CCCC(=O)C(C)=O`, the outcome in assay [14], in assay [19], in assay [6], in assay [8], in assay [9] and in assay [10] was inactive. For the same compound, the compound was classed as inactive in [11], in assay [12] and in assay [13].
